Screening results (PubChem BioAssay)
TGFb SMAD3 inh: qHTS for Inhibitors of TGF-b; HepG2 CAGA-GFP TGF-b/SMAD3 reporter, GFP fluorescence, 18 h; TGF-beta stimulated, 500 pg/mL final; Potency, µM (titrated, usually from 46.1 µM), without a hit: at the highest dose activity, negative = inhibition, most hits filed as inhibitors; 410,000 tested, 1.2% active; further: on the % scale 0 is the no-effect control and ±100 the full control effect; nearly all actives have a fitted effect of over 65% in size
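Cell-based qHTS in HEPG2 carrying a CAGA-GFP Smad reporter; compounds added before 500 pg/mL final TGF-beta, 18 h incubation at 37 degrees C, GFP fluorescence quantified per cell by imaging cytometry.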
HT1080 IDH1KD tx: qHTS for induction of synthetic lethality in tumor cells producing 2HG: qHTS for the HT-1080-IDH1KD cell line; Potency, µM (top dose mostly 46.1 µM), without a hit: at the top dose activity, negative = toxicity, actives largely listed as cytotoxic; 360,000 tested, 2% active; HT-1080 IDH1 knockdown viability, ATP luminescence, 48 h;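 further: 0% = DMSO wells and -100% = cell-free medium wells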
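Viability of IDH1-knockdown HT-1080 fibrosarcoma cells was assessed by CellTiter-Glo after 48 h at 37 °C with titrated compound; concentration-effect curves were classified by fit quality and response size.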
HepG2 viability: qHTS for Inhibitors of TGF-b: Cytotox Counterscreen. HepG2 CAGA-GFP viability, ATP luminescence, 18 h. 410,000 tested, 0.76% active. Potency, µM (top dose mostly 46.1 µM), for inactives: top-dose activity change, negative = cytotoxicity, hits mostly cytotoxic
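CellTiter-Glo luminescence gave cytotoxicity after 18 hours at 37 degrees C. The cells were HepG2 CAGA-GFP in 1% FBS DMEM, stimulated with 500 pg/mL TGF-beta after compound addition. %Activity was normalised to no-cell wells (complete cell-killing) and DMSO (no toxicity), and curves were fitted and classified.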
DT40 TDP1 CPT: qHTS for Inhibitors of human tyrosyl-DNA phosphodiesterase 1 (TDP1): qHTS in cells in presence of CPT. chicken DT40 Tdp1-/-;hTDP1 cells + 20 nM CPT, ATP luminescence, 48 h. Potency, µM (top dose mostly 46.2 µM), for inactives: at the highest dose activity change, negative = growth inhibition, hits mostly inhibitors. 420,000 tested, 12% active. AID 686979, 2013; further: on the % scale 0 is the no-effect control and ±100 the full control effect; nearly all actives have a fitted effect of over 55% in size
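Chicken DT40 Tdp1-/- cells complemented with human TDP1, 400 cells/well, exposed to compounds plus 20 nM camptothecin for at least 48 h at 37 C; viability read as ATP content by CellTiter-Glo luminescence.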
TDP1 cell noCPT: qHTS for Inhibitors of human tyrosyl-DNA phosphodiesterase 1 (TDP1): qHTS in cells in absence of CPT; DT40 Tdp1-/- hTDP1 cells, no CPT, ATP luminescence, 48 h; Potency, µM (titrated, usually from 46.2 µM), inactives show at the top dose activity change, negative = growth inhibition, actives largely listed as inhibitors; AID 686978, 2013; 420,000 tested, 15% active; further: on the % scale 0 is the no-effect control and ±100 the full control effect; nearly all actives have a fitted effect of over 55% in size
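Readout: luminescence from CellTiter-Glo after 30 min in the dark at RT. Cells: DT40 Tdp1-/- with stable hTDP1, 400/well. Exposure: compounds alone, ≥48 hr, 37 °C.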
HT1080-NT tox: qHTS for induction of synthetic lethality in tumor cells producing 2HG: qHTS for the HT-1080-NT fibrosarcoma cell line. HT-1080-NT fibrosarcoma viability, CellTiter-Glo ATP luminescence, 48 h. Potency, µM (titrated, usually from 46.1 µM), for the others: at the highest dose activity, negative = less viability, most hits filed as cytotoxic. 360,000 tested, 1.6% active. AID 686970, 2013;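 further: NT is the 2HG producing partner of a matched IDH1 knockdown line; 0% = DMSO-treated cells and -100% = media-only wells without cells; nearly all actives have a fitted effect of over 55% in size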
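Compounds were tested in concentration-response format on HT-1080-NT cells for 48 hours at 37 degrees C. Cell viability came from CellTiter-Glo luminescence; curves were classified by r2, response magnitude and activity.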
* = called active by the depositor; ? = inconclusive; nt = not tested or not shown. Most compounds without a hit are left out; they make up all but 17% or so of the library. The call rests on the fitted dose curve; in most records, active means well fitted curve in the direction sought with a large enough effect; inconclusive means small, poorly fitted or top-dose-only effect, or another doubt; inactive means no such curve, though single readings can be large; an effect the other way counts as inactive or inconclusive. Potency means the concentration at half of the fitted maximal effect.

SMILES | TGFb SMAD3 inh | HT1080 IDH1KD tx | HepG2 viability | DT40 TDP1 CPT | TDP1 cell noCPT | HT1080-NT tox
Cc1ccc(S(=O)(=O)NCc2ccc(C(=O)N3CCN(c4ccc([N+](=O)[O-])cc4)CC3)cc2)cc1 | -24.8% | -4.9% | -14.0% | 16.4µM* | 9.2µM* | -14.1%
COc1ccccc1N1CCN(c2ncnc3c2nc2n3CCCC2)CC1 | ? | nt | -30.1% | 18.4µM* | 18.4µM* | nt
Cc1ccc(Cn2nnc3c(=O)n(CC(=O)N4CCN(c5ccccc5)CC4)cnc32)cc1 | ? | -25.9% | -14.0% | 20.6µM* | ? | 5.2%
COc1ccc(-c2cnc3c(NC=O)cc(-c4ccoc4)cn23)cc1OC | -19.3% | ? | 0.2% | 5.17µM* | 2.91µM* | ?
CCOC(=O)c1nc(Nc2ccc(C(=O)OC(C)C)cc2)c2ccccc2n1 | -6.0% | nt | -30.2% | 5.17µM* | 4.11µM* | nt
CCN(CC)C(=O)CN1C(=O)COCC1=O | 0.8% | -3.3% | 7.4% | -4.5% | -3.7% | 2.6%
COc1ccc(-c2nc[nH]c2[N+](=O)[O-])cc1 | 15.3% | 1.4% | -0.6% | 12.5% | 2.6% | -1.9%
COc1ccc(C(O)c2nc3ccccc3n2C(C)C)cc1 (stereo not drawn) | -18.9% | ? | 1.4% | 23.1µM* | 16.4µM* | ?
COc1ccc(S(=O)(=O)Nc2cccc3c2O[C@H](CN(C)Cc2ccc(Oc4ccccc4)cc2)[C@@H](C)CN([C@H](C)CO)C3=O)cc1 | ? | -24.9% | -6.2% | 16.4µM* | 20.6µM* | -11.0%
Cc1ccc(S(=O)(=O)CCC(=O)Nc2ccc(F)cc2)cc1 | -2.9% | 1.3% | -4.4% | -0.9% | 3.8% | -9.0%
CCN1C(=O)C(O)(C2COC(C)(C)CC2=O)c2ccccc21 (stereo not drawn) | 0.6% | 25.0% | 7.4% | 13µM* | 8.2µM* | 21.6%
O=C(Nc1ccccc1-c1ccccc1)c1ccccc1Br | 3.7% | ? | -30.5% | -17.7% | -2.2% | -5.7%
O=C(/C=C/[C@H]1O[C@@H](n2cnc3c(NC(=O)c4ccccc4)ncnc32)[C@H](O)[C@@H]1O)N[C@@H](CO)Cc1c[nH]c2ccccc12 | -2.1% | 12.8% | 5.2% | -2.0% | 2.0% | ?
Cc1cccc2cc(/C=N/Nc3ccc(C(=O)O)cc3)c(Cl)nc12 | 3.8% | -20.2% | 6.7% | -26.3% | ? | -0.3%
C[C@H](O)[C@@H]1C(=O)N2CCc3c([nH]c4ccccc34)[C@@H]2C[C@@H]1N(C)C(=O)c1cc(Cl)cc(Cl)c1 | ? | ? | -50.2% | 23.1µM* | 18.4µM* | -10.0%
CCOc1ccc2[nH]c(C(=O)N/N=C/c3cc(OC)c(OC)c(OC)c3)cc2c1 | 1.3% | -6.2% | -15.3% | ? | 16.4µM* | 1.4%
C=CCn1c(CSCc2ccccc2)nnc1SCC(=O)N1CCN(c2ccccc2)CC1 | -9.7% | 2.8% | 5.7% | ? | 14.6µM* | 3.1%
Cc1ccc2[nH]cc(C(c3ccccc3)c3ccc(Cl)s3)c2c1 (stereo not drawn) | ? | nt | 11.2µM* | ? | 14.6µM* | nt
O=C(c1ccccc1)n1nc(-c2ccc(Cl)cc2)nc1NCc1ccco1 | 24.2% | nt | -4.1% | nt | nt | nt
Cc1ccccc1Cc1c(C)nc2nc(SCC(=O)NCCCN3CCCCC3)nn2c1C | 14.6% | 3.0% | -11.7% | -4.8% | -18.1% | 0.3%
C/C(=N\NC(N)=S)c1cc(-c2ccccc2)c(-c2ccccc2)s1 | 12.6µM* | ? | -41.0% | ? | ? | ?
O=C(Nc1ccc(F)c(Cl)c1)c1cccnc1 | 4.2% | 0.6% | -3.5% | ? | ? | 7.1%
NS(=O)(=O)OCc1ccc(C(F)(F)F)cc1 | -20.6% | 8.2% | -0.1% | ? | ? | ?
COc1ccccc1-c1ccc(SCc2cccc(F)c2)nn1 | -10.0% | -21.1% | -3.1% | ? | ? | -23.4%
COc1cccc(-c2cncnc2NCCN2CCOCC2)c1 | nt | nt | nt | 0.82µM* | 2.91µM* | nt
SMILES | TGFb SMAD3 inh | HT1080 IDH1KD tx | HepG2 viability | DT40 TDP1 CPT | TDP1 cell noCPT | HT1080-NT tox
CCOC(=O)c1sc(NC(=S)NC(=O)C2CCCC2)cc1C | 14.2% | -25.3% | -2.5% | ? | 16.4µM* | -16.8%
CCOc1cc(/C=C2\N=C(C)OC2=O)cc(Cl)c1OCC(=O)OC | 0.0% | 19.2% | -56.3% | ? | ? | 19.1%
Cc1cc(/C=C2\C=Cc3ccccc32)cc(C)c1N | ? | nt | -49.7% | ? | ? | nt
COC(=O)c1cc2ccsc2n1CC(=O)Nc1cc(Cl)ccc1OC | ? | ? | -20.9% | 7.31µM* | 13µM* | 7.94µM*
CCOC(=O)CN1C(=O)C(CC)Oc2ccccc21 (stereo not drawn) | ? | -3.4% | 1.3% | -1.9% | -17.6% | 10.2%
CN1CCc2c(sc(NC(=O)c3ccc(S(=O)(=O)N4CCCC4)cc3)c2C(N)=O)C1 | -12.8% | 24.5% | -3.5% | ? | 16.4µM* | 18.5%
COc1cc2c(cc1OC)CN(C(=O)CSC1=NCCS1)CC2 | -14.4% | -9.3% | -11.5% | ? | 20.6µM* | -9.5%
